# Experimental data: PubChem BioAssay (Tox21)
# “And” between values parts separate entries of the source, which are not always exact repeats. Equal values may be shown once. Records with an inconclusive call do not appear. Where a call stands in place of a potency, no number is given. The source made the active and inactive calls. The call rests on the fitted dose curve; in most records, active means well fitted cell-killing curve with a large enough effect in the repeat runs; inconclusive means weak or mixed curves, or effect the other way; inactive means flat fitted curve, though single readings scatter.
# Key:
# [1] = cAMP Responsive Elements (CRE) small molecule antagonists, cell-based qHTS assay: qHTS cell viability counter screen (AID 2060913); details: CRE-bla HEK293T viability, CellTiter-Glo luminescence, 5 h; series mostly up to 92.4 µM; further: nearly all actives have a fitted effect of over 40% in size
# In short: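 Viability of NKH477-stimulated (0.25 uM final) CRE-bla HEK293T cells is measured by CellTiter-Glo luminescence following 3 hrs compound exposure at 37 C.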
# [2] = cAMP Responsive Elements (CRE) small molecule agonists, cell-based qHTS assay: qHTS cell viability counter screen (AID 2060914); details: CRE-bla HEK293T viability, CellTiter-Glo luminescence, 5 h; series mostly up to 92.4 µM;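 further: viability read after 3 h of compound exposure; nearly all actives have a fitted effect of over 50% in size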
# In short: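 Cells are seeded and incubated 18 h, treated with compounds in DMSO for 3 h, read for the bla reporter, then given CellTiter-Glo; luminescence is measured after 30 min at room temperature.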
# Potency means the concentration at half of the fitted maximal effect.
Structure (SMILES),Potency [1],Potency [2]
O=C1C=CC(=O)C=C1,inactive,inactive
NCCc1ccc(O)cc1,inactive,inactive
COc1cc(Cl)c(OC)cc1Cl,inactive,inactive
CCCCCCCCC(=O)NCc1ccc(O)c(OC)c1,inactive,inactive
CCN[C@@H](C)Cc1ccccc1,inactive,inactive
CC(C)[C@]12CC(=O)[C@H](C)[C@H]1C2,inactive,inactive
O=C(O)C(F)(F)C(F)(F)C(F)(F)C(F)(F)C(F)(F)C(F)(F)C(F)(F)C(F)(F)F,inactive,inactive
O=C1C(I)=CC(=C(c2cc(I)c(O)c(I)c2)c2ccccc2C(=O)O)C=C1I,inactive,inactive
CCC(=O)Nc1ccc(Cl)c(Cl)c1,inactive,inactive
CCCN1CCC[C@@H]2Cc3nc(N)ncc3C[C@H]21,inactive,inactive
CC(C)(O)C(=O)Nc1ccc([N+](=O)[O-])c(C(F)(F)F)c1,inactive,inactive
COc1ccc(O)c(C(C)(C)C)c1,inactive,inactive
Cl/C=C\Cl,inactive,inactive
COP(=S)(OC)Oc1cc(Cl)c(I)cc1Cl,inactive,inactive
CC1(C)CON(Cc2ccccc2Cl)C1=O,inactive,inactive
CN(C)CCc1c[nH]c2cccc(OP(=O)(O)O)c12,inactive,inactive
CCCCOCCOC(C)=O,inactive,inactive
C[C@]12CC[C@H]3[C@@H](CCC4=CC(=O)CC[C@@H]43)[C@@H]1CC[C@@H]2OC(=O)CCc1ccco1,inactive,inactive
Cc1cccc(C#N)c1,inactive,inactive
O=C(CBr)c1ccc(O)cc1,inactive,inactive
O=[N+]([O-])c1ccc(CBr)cc1,inactive,inactive
CCOc1cccc(C2(N3CCN(c4ccccc4)CC3)CCC(C)CC2)c1 (stereo not given),inactive,inactive
CCOC(=O)C1OC1(C)c1ccccc1 (stereo not given),inactive,inactive
CCN(CC)CCc1c[nH]c2ccccc12,inactive,inactive

Structure (SMILES),Potency [1],Potency [2]
C=C(Cl)CSC(=S)N(CC)CC,inactive,inactive
C=CC(=O)OCCCCOC(=O)C=C,inactive,inactive
CC(Oc1cc(Cl)c(Cl)cc1Cl)C(=O)O (stereo not given),inactive,inactive
CC(C=O)Cc1ccc2c(c1)OCO2 (stereo not given),inactive,inactive
COC(=O)C1=CCCN(C)C1,inactive,inactive
CN1COCN(Cc2cnc(Cl)s2)/C1=N\[N+](=O)[O-],inactive,inactive
CCOC(=O)Nc1cccc(OC(=O)Nc2ccccc2)c1,inactive,inactive
COC(=O)[C@@H](N)CCCN/C(N)=N/[N+](=O)[O-],inactive,inactive
CNCC(O)c1ccc(O)cc1 (stereo not given),inactive,inactive
CCCN(CCC)N=O,inactive,inactive
ClCC(Br)CBr (stereo not given),inactive,inactive
O=C1CN2CCOC2(c2ccccc2Cl)c2cc(Cl)ccc2N1 (stereo not given),inactive,inactive
O=S(=O)(c1ccc(O)cc1)c1ccc(O)cc1,inactive,inactive
CCCCNP(N)(N)=S,inactive,inactive
CNC(=O)Oc1cccc(N=CN(C)C)c1,inactive,inactive
Oc1cc(Cl)ccc1Cl,inactive,inactive
N#CCCC(Br)(C#N)CBr (stereo not given),inactive,inactive
CCCCOC(=O)COC(=O)c1ccccc1C(=O)OCCCC,inactive,inactive
CCCSC(=O)Cl,inactive,inactive
C1CN2CCC1CC2,inactive,inactive
CN(C)CCc1ccc(O)cc1,inactive,inactive
O=C1OC(c2ccc(O)c(S(=O)(=O)O)c2)(c2ccc(O)c(S(=O)(=O)O)c2)c2c(Br)c(Br)c(Br)c(Br)c21,inactive,inactive
CC(=[OH+])/C=C(/C)[O-].CC(=[OH+])/C=C(\C)[O-].CC(=[OH+])/C=C(\C)[O-].[Al],inactive,inactive
CC(C)=CCOc1c2occc2cc2ccc(=O)oc12,inactive,inactive

Structure (SMILES),Potency [1],Potency [2]
CCCn1cc[n+](C)c1,inactive,inactive
[Cl-].[Cl-].[Hg+2],19.2 µM (active) and 8.63 µM (active),21.6 µM (active) and 12.2 µM (active)
O=CC(Br)(Br)Br,inactive,inactive
O=C(O)C(F)(F)C(F)(F)C(F)(F)C(F)(F)C(F)(F)C(F)(F)C(F)(F)C(F)(F)C(F)(F)C(F)(F)F,inactive,inactive
Nc1ccccc1C(=O)OCC(O)CO (stereo not given),inactive,inactive
CCc1ccc(C2CCNCC2)cc1,inactive,inactive
N#CCc1ccc(Cl)cc1,inactive,inactive
CC[C@@H](CO)NC(=O)[C@@H]1C=C2c3cccc4[nH]cc(c34)C[C@H]2N(C)C1,inactive,inactive
Cc1ccc(-c2nc3ccc(C)cn3c2CC(=O)N(C)C)cc1,inactive,inactive
CN(C)C(=O)C(c1ccccc1)c1ccccc1,inactive,inactive
O=C1CC[C@@]2(O)[C@H]3Cc4ccc(O)c5c4[C@@]2(CCN3CC2CC2)[C@H]1O5,inactive,inactive
O=[Se]=O,30.4 µM (active),17.1 µM (active)
CCCCCCCCCCCCOS(=O)(=O)O,inactive,inactive
O=NN1CCCCCCC1,inactive,inactive
C=CC(C)=O,inactive,inactive
Clc1cc(Cl)c(Cl)c(Cl)c1,inactive,inactive
CCC(=O)C(CC(C)N(C)C)(c1ccccc1)c1ccccc1 (stereo not given),inactive,inactive
O=C(O)CCCc1ccc(N(CCCl)CCCl)cc1,inactive,inactive
[Cl-].[Cl-].[Cl-].[Yb+3],inactive,inactive
CCOC(=O)COc1cc(-c2nn(C)c(OC(F)F)c2Cl)c(F)cc1Cl,inactive,inactive
O=CNC(N1CCN(C(NC=O)C(Cl)(Cl)Cl)CC1)C(Cl)(Cl)Cl (stereo not given),inactive,inactive
CN,inactive,inactive
CS(=O)(=O)c1cc(C(F)(F)F)ccc1C(=O)c1cnoc1C1CC1,inactive,inactive
Cl/C=C/CCl,inactive,inactive

Structure (SMILES),Potency [1],Potency [2]
O=C(Nc1ccccc1)c1ccccc1I,inactive,inactive
O=NN(c1ccccc1)c1ccccc1,inactive,inactive
CCCCC(CC)CO[N+](=O)[O-] (stereo not given),inactive,inactive
O=S(=O)(Cl)Cl,inactive,inactive
C=CC(=O)OCC(C)O (stereo not given),inactive,inactive
O=C1CN=C(c2ccccc2)c2cc(Cl)ccc2N1CC1CC1,inactive,inactive
COc1ccc(N)cc1,inactive,inactive
c1ccc2c(c1)-c1cccc3cccc-2c13,inactive,inactive
O=C(Cl)/C=C/C(=O)Cl,inactive,inactive
NP(N)(=O)NC(=O)c1ccc(F)cc1,inactive,inactive
C=CC(=O)NCNC(=O)C=C,inactive,inactive
C=C(C)C#N,inactive,inactive
CCCCCCCCOC(=O)c1ccccc1C(=O)OCCCCCCCC,inactive,inactive
O=C(O)C(Br)Br,inactive,inactive
CNC(=O)O/N=C/C(C)(C)S(C)=O (stereo not given),inactive,inactive
CN(C)CCc1c[nH]c2ccc(O)cc12,inactive,inactive
C(COCC1CO1)OCC1CO1 (stereo not given),inactive,inactive
CCC[CH2][Sn]([Cl])([Cl])[Cl],inactive,inactive
O=[N+]([O-])c1cc(Cl)c(Cl)cc1Cl,inactive,inactive
Oc1ccccc1-c1ccccc1,inactive,inactive
CC(=O)[O][Sn]([c]1ccccc1)([c]1ccccc1)[c]1ccccc1,6.11 µM (active),30.6 µM (active)
O=[N+]([O-])c1cccc(O)c1,inactive,inactive
N#CCNCC#N,inactive,inactive
Nc1ccc2c(c1)Cc1ccccc1-2,inactive,inactive

Structure (SMILES),Potency [1],Potency [2]
CCOP(=S)(OCC)SCCl,inactive,inactive
CCN(CC)c1ccccc1,inactive,inactive
O=[N+]([O-])c1ccc([As](=O)(O)O)cc1,inactive,inactive
CCCCC(CC)COC(=O)Cl (stereo not given),inactive,inactive
CCC(CC)(CNC(=O)CCCO)c1cccc(OC)c1,inactive,inactive
CCCCC(=O)Cl,inactive,inactive
CCOC(=S)S,inactive,inactive
CC(C)=CC1C(C(=O)OCN2C(=O)C3=C(CCCC3)C2=O)C1(C)C (stereo not given),inactive,inactive
O=[N+]([O-])c1ccc2c3c(cccc13)CC2,inactive,inactive
CC(=O)[O-].CC(=O)[O-].O.O.[Zn+2],inactive,inactive
ClC1=C(Cl)C2(Cl)C3C(Cl)C=CC3C1(Cl)C2(Cl)Cl (stereo not given),inactive,inactive
CCNc1nc(Cl)nc(NC(C)(C)C#N)n1,inactive,inactive
CN(C)CCC#N,inactive,inactive
Clc1cccc(Cl)c1,inactive,inactive
[Cl-].[Cl-].[Sn+2],inactive,inactive
ClCc1ccccc1,inactive,inactive
Oc1cccc(-c2ccccc2)c1,inactive,inactive
Nc1c(Cl)c(Cl)nc(C(=O)O)c1Cl,inactive,inactive
CC(C)N(C(=O)SC/C(Cl)=C/Cl)C(C)C,inactive,inactive
COc1c2c(cc3c1OCO3)CCN(C)C2,inactive,inactive
COC(=O)C(C)N(C(=O)Cc1ccccc1)c1c(C)cccc1C (stereo not given),inactive,inactive
COC(N)=O,inactive,inactive
O=C(NC(=O)c1c(F)cccc1F)Nc1cc(Cl)c(OC(F)(F)C(F)C(F)(F)F)cc1Cl (stereo not given),inactive,inactive
N#CCBr,inactive,inactive
